Whole data set: some 8,300 sequences, median “log2 fold change of degron read counts, EGFP-low vs EGFP+ sorted cells (limma voom), compound-induced degradation” near -1.1, cut for the highest 2% near 3.2. Shown is part of a subset that was picked to be rich in the highest values.

This experiment concerns the target T1, CRBN, Q96SW2.
T1 chain: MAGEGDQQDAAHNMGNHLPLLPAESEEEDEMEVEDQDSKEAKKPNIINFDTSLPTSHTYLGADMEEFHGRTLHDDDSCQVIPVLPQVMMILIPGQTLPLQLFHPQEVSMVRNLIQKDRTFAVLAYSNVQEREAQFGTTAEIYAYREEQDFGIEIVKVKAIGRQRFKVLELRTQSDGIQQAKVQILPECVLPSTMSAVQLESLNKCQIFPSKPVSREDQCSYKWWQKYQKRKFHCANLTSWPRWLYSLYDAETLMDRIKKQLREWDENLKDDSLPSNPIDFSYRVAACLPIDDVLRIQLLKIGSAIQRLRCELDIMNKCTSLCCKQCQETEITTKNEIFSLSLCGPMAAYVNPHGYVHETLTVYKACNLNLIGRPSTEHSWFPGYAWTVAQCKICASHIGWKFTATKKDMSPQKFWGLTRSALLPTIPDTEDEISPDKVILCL
Nature of the experiment: log2 fold change of degron read counts, EGFP-low vs EGFP+ sorted cells (limma voom), compound-induced degradation; higher = more compound-induced degradation of the degron-EGFP fusion; degrons are variants of IKZF1/3 zinc finger 2; compound dose not given here. To be noted: Jurkat, 18 h.

Setting [1] is: compound: compound 19 (5-tert-butyl-thalidomide).
Setting [2] is: compound: compound 22 (5-morpholino-thalidomide).
Setting [3] is: compound: compound 33 (diphenyl IMiD analogue).
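Note: pooled lentiviral library of zinc finger degron-EGFP fusions in mCherry-positive Jurkat cells, FACS-sorted after compound exposure, with degron abundance counted by next-generation sequencing.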

As to LHCEICGFCCTQKGNLLRHIKL [46L_47H_49E_50I_52G_53F_54C_55C_67L_, Q9UKT9], the “log2 fold change of degron read counts” value reads like this: under setting [1], 1.84; under setting [2], 1.64; under setting [3], 1.25; (compound: thalidomide) 0.874.
Taken in the same sequence, the figures for FYCEICGRTFTQKGNLLRHIKL [46F_47Y_49E_50I_52G_53R_54T_55F_67L_, Q9UKT9] were 0.432, 1.09, 0.33 and -1.02.
Taken in the same sequence, the figures for FYCNQCGHVFTQKGNLLRHIKL [46F_47Y_49N_50Q_52G_53H_54V_55F_67L_, Q9UKT9] were -2.11, -2.08, -2.48 and -1.76.
For the sequence FHCPVCGAFFTQKGNLLRHIKL [46F_47H_49P_50V_52G_53A_54F_55F_67L_, Q9UKT9], the “log2 fold change of degron read counts” value is 0.94 under setting [1], 0.598 under setting [2], 1.1 under setting [3] and -0.224 (compound: thalidomide).
On to FICEICGAYFTQKGNLLRHIKL [46F_47I_49E_50I_52G_53A_54Y_55F_67L_, Q9UKT9], for which the “log2 fold change of degron read counts” value reads like this: under setting [1], -0.272; under setting [2], 1.41; under setting [3], 2.34; (compound: thalidomide) 2.12.
Taken in the same sequence, the figures for FRCEICGAYFTQKGNLLRHIKL [46F_47R_49E_50I_52G_53A_54Y_55F_67L_, Q9UKT9] were -0.965, -0.721, 0.747 and 1.98.
In the same order, the values of FYCEICGAYFTQKGNLLRHIKL [46F_47Y_49E_50I_52G_53A_54Y_55F_67L_, Q9UKT9] are 3.25, 2.89, 2.12 and 0.307.
In the same order, the values of FWCEICGAYFTQKGNLLRHIKL [46F_47W_49E_50I_52G_53A_54Y_55F_67L_, Q9UKT9] are 3.24, 2.92, 1.88 and 0.14.
Regarding FACEICGAYFTQKGNLLRHIKL [46F_47A_49E_50I_52G_53A_54Y_55F_67L_, Q9UKT9], the “log2 fold change of degron read counts” value reads like this: under setting [1], 3.17; under setting [2], 1.39; under setting [3], 0.71; (compound: thalidomide) 0.202.
For FGCEICGAYFTQKGNLLRHIKL [46F_47G_49E_50I_52G_53A_54Y_55F_67L_, Q9UKT9], the “log2 fold change of degron read counts” value was 1.74 under setting [1], 0.231 under setting [2], 2.58 under setting [3] and 0.883 (compound: thalidomide).

These data come from the supplement of paper PMC12645437, “Orthogonal IMiD-Degron Pairs Induce Selective Protein Degradation in Cells” (ACS Chemical Biology, 2025).
